# Measured values as given in PubChem BioAssay AID1159580 (chemical genetic matrix, 2015).
# Screen size: about 5,500 compounds; about 2,000 (36%) were called active. Inconclusive results (about 18%) are left out. This is one part of the list. Values without a mark were called inactive. Cut-off read from the data, not from the text of the source: active = normalized growth mostly below about 0.91 (no sharp cut-off); inconclusive = no clear call, values can overlap the other calls; inactive = mostly above about 0.92.
# Test: chemical genetic growth profiling, strain panel (AID 1159580);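 note: tested at 20 µM; growth read once vehicle control cultures reached saturation at 30 °C; 1 = growth at the plate median or of vehicle wells; lower values mean less growth of the strain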
# Settings: S. cerevisiae deletion strains, growth OD
structure (smiles),measurement,setting,value
CC(=O)c1ccc(O)c(CC=C(C)C)c1,normalized growth,"locus YAL021C, strain ccr4, stronger effect = lower value",1
same,normalized growth,"locus YAL026C, strain drs2, stronger effect = lower value",0.952
same,normalized growth,"locus YAL030W, strain snc1, stronger effect = lower value",0.972
same,normalized growth,"locus YBL061C, strain skt5, stronger effect = lower value",0.956
same,normalized growth,"locus YBR009C, strain hhf1, stronger effect = lower value",0.933
same,normalized growth,"locus YBR021W, strain FUR4, stronger effect = lower value",0.954
same,normalized growth,"locus YBR023C, strain chs3, stronger effect = lower value",0.964
same,normalized growth,"locus YBR171W, strain sec66, stronger effect = lower value",0.949
same,normalized growth,"locus YBR229C, strain ROT2, stronger effect = lower value",0.983
same,normalized growth,"locus YBR231C, strain swc5, stronger effect = lower value",0.929
same,normalized growth,"locus YBR279W, strain paf1, stronger effect = lower value",0.977
same,normalized growth,"locus YCL011C, strain gbp2, stronger effect = lower value",0.959
same,normalized growth,"locus YCL016C, strain dcc1, stronger effect = lower value",0.999
same,normalized growth,"locus YCL029C, strain bik1, stronger effect = lower value",0.967
same,normalized growth,"locus YCL061C, strain MRC1, stronger effect = lower value",0.965
same,normalized growth,"locus YCL069W, strain vba3, stronger effect = lower value",0.971
same,normalized growth,"locus YCR088W, strain abp1, stronger effect = lower value",0.968
same,normalized growth,"locus YDL005C, strain med2, stronger effect = lower value",0.952
same,normalized growth,"locus YDL035C, strain GPR1, stronger effect = lower value",0.956
same,normalized growth,"locus YDL040C, strain nat1, stronger effect = lower value",0.97
same,normalized growth,"locus YDL074C, strain BRE1, stronger effect = lower value",0.867
same,normalized growth,"locus YDL101C, strain DUN1, stronger effect = lower value",0.963
same,normalized growth,"locus YDL134C, strain PPH21, stronger effect = lower value",0.984
same,normalized growth,"locus YDL185W, strain tfp1, stronger effect = lower value",0.922
same,normalized growth,"locus YDL192W, strain arf1, stronger effect = lower value",0.942
same,normalized growth,"locus YDR001C, strain nth1, stronger effect = lower value",0.966
same,normalized growth,"locus YDR069C, strain doa4, stronger effect = lower value",0.951
same,normalized growth,"locus YDR101C, strain arx1, stronger effect = lower value",0.968
same,normalized growth,"locus YDR137W, strain rgp1, stronger effect = lower value",0.983
same,normalized growth,"locus YDR159W, strain sac3, stronger effect = lower value",0.896
same,normalized growth,"locus YDR162C, strain NBP2, stronger effect = lower value",0.963
same,normalized growth,"locus YDR195W, strain ref2",0.975
same,normalized growth,"locus YDR297W, strain sur2, stronger effect = lower value",0.933
same,normalized growth,"locus YDR318W, strain mcm21, stronger effect = lower value",0.958
same,normalized growth,"locus YDR334W, strain swr1, stronger effect = lower value",0.966
same,normalized growth,"locus YDR335W, strain msn5, stronger effect = lower value",0.994
same,normalized growth,"locus YDR388W, stronger effect = lower value",0.967
same,normalized growth,"locus YDR392W, strain spt3, stronger effect = lower value",0.929
same,normalized growth,"locus YDR502C, strain sam2, stronger effect = lower value",0.938
same,normalized growth,"locus YEL003W, strain gim4, stronger effect = lower value",0.928
same,normalized growth,"locus YEL037C, strain rad23, stronger effect = lower value",0.964
same,normalized growth,"locus YEL061C, strain CIN8 (second series), stronger effect = lower value",0.965
same,normalized growth,"locus YEL061C, strain CIN8, stronger effect = lower value",0.982
same,normalized growth,"locus YER015W, strain faa2, stronger effect = lower value",0.971
same,normalized growth,"locus YER016W, strain bim1, stronger effect = lower value",0.975
same,normalized growth,"locus YER110C, stronger effect = lower value",0.965
same,normalized growth,"locus YER111C, strain swi4, stronger effect = lower value",0.974
same,normalized growth,"locus YER155C, strain BEM2 (second series), stronger effect = lower value",0.958
same,normalized growth,"locus YER155C, strain BEM2, stronger effect = lower value",0.986
same,normalized growth,"locus YER167W, strain BCK2, stronger effect = lower value",0.904
same,normalized growth,"locus YFR010W, strain ubp6, stronger effect = lower value",0.952
same,normalized growth,"locus YGL078C, strain dbp3, stronger effect = lower value",0.961
same,normalized growth,"locus YGL086W, strain mad1, stronger effect = lower value",0.972
same,normalized growth,"locus YGL167C, strain pmr1, stronger effect = lower value",0.962
same,normalized growth,"locus YGL173C, strain kem1, stronger effect = lower value",0.949
same,normalized growth,"locus YGL227W, strain vid30, stronger effect = lower value",0.961
same,normalized growth,"locus YGL240W, strain doc1, stronger effect = lower value",0.894
same,normalized growth,"locus YGL248W, strain PDE1, stronger effect = lower value",0.961
same,normalized growth,"locus YGL253W, strain hxk2, stronger effect = lower value",0.884 (active)
same,normalized growth,"locus YGR078C, strain PAC10, stronger effect = lower value",0.936
same,normalized growth,"locus YGR135W, strain pre9, stronger effect = lower value",0.934
same,normalized growth,"locus YGR229C, strain SMI1, stronger effect = lower value",0.84
same,normalized growth,"locus YGR252W, strain gcn5, stronger effect = lower value",0.749 (active)
same,normalized growth,"locus YHR013C, strain ard1, stronger effect = lower value",0.991
same,normalized growth,"locus YHR027C, strain rpn1, stronger effect = lower value",0.971
same,normalized growth,"locus YHR030C, strain SLT2, stronger effect = lower value",0.976
same,normalized growth,"locus YHR079C, strain IRE1 (second series), stronger effect = lower value",0.959
same,normalized growth,"locus YHR094C, strain hxt1, stronger effect = lower value",0.967
same,normalized growth,"locus YHR129C, strain ARP1, stronger effect = lower value",0.967
same,normalized growth,"locus YHR142W, strain chs7, stronger effect = lower value",0.926
same,normalized growth,"locus YHR200W, strain rpn10, stronger effect = lower value",0.971
same,normalized growth,"locus YIL066C, strain RNR3, stronger effect = lower value",0.945
same,normalized growth,"locus YIL073C, strain SPO22, stronger effect = lower value",0.955
same,normalized growth,"locus YIR030C, strain dcg1, stronger effect = lower value",0.965
same,normalized growth,"locus YJL092W, strain hpr5, stronger effect = lower value",0.97
same,normalized growth,"locus YJL095W, strain BCK1 (second series), stronger effect = lower value",0.964
same,normalized growth,"locus YJL095W, strain BCK1, stronger effect = lower value",0.956
same,normalized growth,"locus YJL115W, strain asf1, stronger effect = lower value",0.975
same,normalized growth,"locus YJL129C, strain trk1, stronger effect = lower value",0.946
same,normalized growth,"locus YJL134W, strain LCB3, stronger effect = lower value",0.974
same,normalized growth,"locus YJL154C, strain vps35, stronger effect = lower value",0.966
same,normalized growth,"locus YJL164C, strain tpk1, stronger effect = lower value",0.973
same,normalized growth,"locus YJL166W, strain qcr8, stronger effect = lower value",0.936
same,normalized growth,"locus YJL168C, strain set2, stronger effect = lower value",0.99
same,normalized growth,"locus YJL187C, strain SWE1 (second series), stronger effect = lower value",0.953
same,normalized growth,"locus YJL187C, strain SWE1, stronger effect = lower value",0.961
same,normalized growth,"locus YJR043C, strain POL32, stronger effect = lower value",0.876
same,normalized growth,"locus YJR075W, strain HOC1, stronger effect = lower value",0.947
same,normalized growth,"locus YKL009W, strain mrt4, stronger effect = lower value",0.939
same,normalized growth,"locus YKL068W, stronger effect = lower value",0.957
same,normalized growth,"locus YKL085W, strain MDH1 (second series), stronger effect = lower value",0.951
same,normalized growth,"locus YKL085W, strain MDH1, stronger effect = lower value",0.951
same,normalized growth,"locus YKL160W, strain elf1, stronger effect = lower value",0.982
same,normalized growth,"locus YKR001C, strain vps1, stronger effect = lower value",0.808 (active)
same,normalized growth,"locus YKR026C, strain gcn3, stronger effect = lower value",0.962
same,normalized growth,"locus YKR091W, strain srl3, stronger effect = lower value",0.969
same,normalized growth,"locus YLL001W, strain dnm1, stronger effect = lower value",0.945
same,normalized growth,"locus YLL026W, stronger effect = lower value",0.973
same,normalized growth,"locus YLL041C, strain sdh2, stronger effect = lower value",0.965
same,normalized growth,"locus YLR027C, strain aat2, stronger effect = lower value",0.951
same,normalized growth,"locus YLR039C, strain RIC1, stronger effect = lower value",0.688
same,normalized growth,"locus YLR058C, strain SHM2, stronger effect = lower value",0.977
same,normalized growth,"locus YLR102C, strain apc9, stronger effect = lower value",0.969
same,normalized growth,"locus YLR221C, strain rsa3, stronger effect = lower value",0.905 (active)
same,normalized growth,"locus YLR258W, strain gsy2, stronger effect = lower value",0.963
same,normalized growth,"locus YLR262C, strain YPT6 (second series), stronger effect = lower value",0.968
same,normalized growth,"locus YLR262C, strain YPT6, stronger effect = lower value",0.801
same,normalized growth,"locus YLR268W, strain sec22, stronger effect = lower value",0.959
same,normalized growth,"locus YLR320W, strain mms22, stronger effect = lower value",0.933
same,normalized growth,"locus YLR330W, strain CHS5, stronger effect = lower value",0.974
same,normalized growth,"locus YLR342W, strain FKS1 (second series), stronger effect = lower value",0.95
same,normalized growth,"locus YLR342W, strain FKS1, stronger effect = lower value",0.963
same,normalized growth,"locus YLR357W, strain rsc2, stronger effect = lower value",0.967
same,normalized growth,"locus YLR370C, strain arc18, stronger effect = lower value",0.965
same,normalized growth,"locus YLR371W, strain rom2, stronger effect = lower value",0.978
same,normalized growth,"locus YLR384C, strain iki3, stronger effect = lower value",0.961
same,normalized growth,"locus YLR418C, strain cdc73, stronger effect = lower value",0.872
same,normalized growth,"locus YML016C, strain PPZ1, stronger effect = lower value",0.982
same,normalized growth,"locus YML032C, strain rad52, stronger effect = lower value",0.967
same,normalized growth,"locus YML120C, strain ndi1, stronger effect = lower value",0.966
same,normalized growth,"locus YML124C, strain tub3, stronger effect = lower value",0.96
same,normalized growth,"locus YMR058W, strain fet3, stronger effect = lower value",0.963
same,normalized growth,"locus YMR078C, strain ctf18, stronger effect = lower value",0.951
same,normalized growth,"locus YMR125W, strain sto1, stronger effect = lower value",1
same,normalized growth,"locus YMR129W, stronger effect = lower value",0.969
same,normalized growth,"locus YMR205C, strain PFK2, stronger effect = lower value",0.981
same,normalized growth,"locus YMR223W, strain ubp8, stronger effect = lower value",0.932
same,normalized growth,"locus YMR231W, strain pep5, stronger effect = lower value",0.972
same,normalized growth,"locus YMR263W, strain SAP30, stronger effect = lower value",0.949
same,normalized growth,"locus YMR307W, strain GAS1, stronger effect = lower value",0.923
same,normalized growth,"locus YNL067W, strain RPL9B, stronger effect = lower value",0.953
same,normalized growth,"locus YNL071W, strain lat1, stronger effect = lower value",0.957
same,normalized growth,"locus YNL153C, strain GIM3, stronger effect = lower value",0.969
same,normalized growth,"locus YNL209W, strain ssb2, stronger effect = lower value",0.997
same,normalized growth,"locus YNL233W, strain BNI4, stronger effect = lower value",0.929
same,normalized growth,"locus YNL248C, strain rpa49, stronger effect = lower value",0.871 (active)
same,normalized growth,"locus YNL250W, strain rad50, stronger effect = lower value",0.967
same,normalized growth,"locus YNL271C, strain bni1, stronger effect = lower value",0.957
same,normalized growth,"locus YNL298W, strain CLA4, stronger effect = lower value",0.977
same,normalized growth,"locus YNL307C, strain MCK1, stronger effect = lower value",0.952
same,normalized growth,"locus YNL322C, strain KRE1 (second series), stronger effect = lower value",0.959
same,normalized growth,"locus YNR049C, strain mso1, stronger effect = lower value",0.968
same,normalized growth,"locus YNR052C, strain pop2, stronger effect = lower value",0.983
same,normalized growth,"locus YOL006C, strain TOP1, stronger effect = lower value",0.587
same,normalized growth,"locus YOL012C, strain htz1",1.06
same,normalized growth,"locus YOL147C, strain pex11, stronger effect = lower value",0.977
same,normalized growth,"locus YOR001W, strain rrp6, stronger effect = lower value",0.922
same,normalized growth,"locus YOR061W, strain CKA2, stronger effect = lower value",0.989
same,normalized growth,"locus YOR069W, strain VPS5, stronger effect = lower value",0.981
same,normalized growth,"locus YOR070C, strain gyp1, stronger effect = lower value",0.979
same,normalized growth,"locus YOR080W, strain dia2, stronger effect = lower value",0.951
same,normalized growth,"locus YOR083W, strain WHI5, stronger effect = lower value",0.979
same,normalized growth,"locus YOR106W, strain vam3, stronger effect = lower value",0.938
same,normalized growth,"locus YOR136W, strain idh2, stronger effect = lower value",0.972
same,normalized growth,"locus YOR144C, strain elg1, stronger effect = lower value",0.979
same,normalized growth,"locus YOR184W, strain ser1, stronger effect = lower value",0.96
same,normalized growth,"locus YOR265W, strain rbl2, stronger effect = lower value",0.964
same,normalized growth,"locus YOR270C, strain vph1, stronger effect = lower value",0.737 (active)
same,normalized growth,"locus YOR290C, strain snf2, stronger effect = lower value",0.976
same,normalized growth,"locus YOR316C, strain cot1, stronger effect = lower value",0.969
same,normalized growth,"locus YPL051W, strain arl3, stronger effect = lower value",0.916
same,normalized growth,"locus YPL078C, strain atp4, stronger effect = lower value",0.959
same,normalized growth,"locus YPL106C, strain sse1, stronger effect = lower value",0.969
same,normalized growth,"locus YPL240C, strain hsp82, stronger effect = lower value",0.979
same,normalized growth,"locus YPR119W, strain clb2, stronger effect = lower value",0.961
same,normalized growth,"locus YPR141C, strain kar3, stronger effect = lower value",0.964
same,normalized growth,"locus YPR163C, strain tif3, stronger effect = lower value",0.948
same,normalized growth,"locus YPR167C, strain met16, stronger effect = lower value",0.969
same,normalized growth,"strain wtn01, stronger effect = lower value",0.957
